From PubChem BioAssay (Tox21)
Inconclusive results are not listed. Activity calls are given as the source filed them. Unless noted, calls follow the shape of the dose curve; as a rule, active = well fitted curve in the direction sought with a large enough effect in the repeat runs; inconclusive = weak or mixed curves; inactive = no such curve, though single readings can be large; an effect the other way counts as inactive or inconclusive.

What was measured:
[1] = qHTS assay for small molecule agonists of the p53 signaling pathway (AID 651631; calls by dose curve; also: nearly all actives have a fitted effect of over 15% in size; also: potency is read from the fitted curve at half-maximal effect)
In short: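 Quantitative high-throughput format: 4,000 p53RE-bla HCT-116 cells/well, 5 h pre-incubation, 16 h compound exposure at 37 °C, 2 h room-temperature substrate step, fluorescence intensity measured.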

[2] = qHTS assay for small molecules that induce genotoxicity in human embryonic kidney cells expressing luciferase-tagged ATAD5 (AID 651632); also: nearly all actives have a fitted effect of over 15% in size
In short: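 HEK293T cells carrying a luciferase reporter tagged to ATAD5 were exposed to compound or DMSO vehicle for 16 hr at 37C, 5% CO2. Amplite was added, and after 30 min at room temperature luciferase activity was read as a marker of ATAD5 induction.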

[3] = qHTS assay for small molecule agonists of the p53 signaling pathway - cell viability (AID 651633; calls by dose curve;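 also: p53RE-bla HCT reporter cells with a stable beta-lactamase p53 reporter; series mostly up to about 83 µM; nearly all actives have a fitted effect of over 30% in size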)
In short: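 Viability counter-read: CellTiter-Glo luminescence (30 min, room temperature) in the same p53RE-bla plates. These plates had been exposed to compounds for 16 h at 37 C.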

[4] = qHTS assay for small molecules that induce genotoxicity in human embryonic kidney cells expressing luciferase-tagged ATAD5 - cell viability (AID 651634; calls by dose curve; also: nearly all actives have a fitted effect of over 25% in size; also: potency is read from the fitted curve at half-maximal effect)
In short: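 HEK293T cells expressing luciferase-tagged ATAD5 were exposed to compound or DMSO for 15.5 hr at 37C, 5% CO2. Viability was then read as live-cell protease activity by CellTiter-Fluor fluorescence after 30 min at 37C.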

[5] = qHTS assay for small molecule disruptors of the mitochondrial membrane potential - cell viability (AID 720634; calls by dose curve; also: nearly all actives have a fitted effect of over 20% in size; also: potency is read from the fitted curve at half-maximal effect)
In short: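 HepG2 cells seeded overnight at 37 C, then exposed to compound or DMSO for 1 hr at 37 C, 5% CO2. m-MPI dye added, then CellTiter-Glo for 30 min at room temperature; viability read as ATP luminescence.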

[6] = qHTS assay to test for compound auto fluorescence at 590 nm (red) in HepG2 cells (AID 720674)
In short: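 We screened compounds on adherent HepG2 cells, incubating them for an hour at 37 C in 5% CO2 before reading emission at 590 nm under 540 nm excitation; values reflect equivalence to Rose Bengal sodium fluorescence.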

[7] = qHTS assay to test for compound auto fluorescence at 535 nm (green) in HepG2 cells (AID 720675)
[8] = qHTS assay to test for compound auto fluorescence at 590 nm (red) in HEK293 cells (AID 720679)
In short: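 Red autofluorescence, HEK293 cells: 2,000 cells/well; attach 4-5 hr 37C; add 23 nL cpd or DMSO; incubate o/n 37C 5% CO2; read Ex540/Em590; Rose Bengal sodium reference.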

[9] = qHTS assay to test for compound auto fluorescence at 460 nm (blue) in HEK293 cell free culture (AID 720681)
In short: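 Blue fluorescence (Ex 405/Em 460 nm, triamterene-equivalent) was read immediately after pin transfer of compound or DMSO into medium (DMEM, 10% FBS) without cells.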

[10] = qHTS assay to test for compound auto fluorescence at 535 nm (green) in HEK293 cell free culture (AID 720682)
In short: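 Measurement is a direct plate read of green fluorescence (485 nm in, 535 nm out) after compound addition to serum-supplemented DMEM lacking cells, with fluorescein used to express intensities.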

[11] = qHTS assay to test for compound auto fluorescence at 590 nm (red) in HEK293 cell free culture (AID 720683)
In short: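 Red-channel autofluorescence of compounds in culture medium (DMEM, 10% FBS), no cells, measured at 540/590 nm. Rose Bengal sodium is the reference fluorophore for equivalence.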

[12] = qHTS assay to test for compound auto fluorescence at 590 nm (red) in HepG2 cell free culture (AID 720684)
In short: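 Steps: dispense MEM/10% FBS medium, no cells; pin compound or DMSO vehicle; read red channel, Ex/Em 540/590 nm. Output given as Rose Bengal sodium equivalents.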

[13] = qHTS assay to test for compound auto fluorescence at 460 nm (blue) in HEK293 cells (AID 720678)
In short: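 Intrinsic compound fluorescence is recorded in live HEK293 cultures after overnight incubation at 37C, 5% CO2, using excitation 405 nm and emission 460 nm. Values are referenced to triamterene.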

[14] = qHTS assay to test for compound auto fluorescence at 535 nm (green) in HEK293 cells (AID 720680)
[15] = qHTS assay to test for compound auto fluorescence at 460 nm (blue) in HepG2 cell free culture (AID 720685)
In short: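 Compound (23 nL) or DMSO pinned into cell-free MEM with 10% FBS; blue fluorescence read at 405/460 nm excitation/emission, expressed as auto-fluorescence equivalency to triamterene.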

[16] = qHTS assay to test for compound auto fluorescence at 460 nm (blue) in HepG2 cells (AID 720687)
In short: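 Blue-channel autofluorescence (Ex/Em 405/460 nm, triamterene-equivalent) was measured after 1 hr compound exposure at 37 C, 5% CO2. Cells were HepG2, plated overnight at 37 C in MEM plus 10% FBS.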

[17] = target: Glucocorticoid receptor (Homo sapiens) (UniProt P04150); assay: qHTS assay to identify small molecule agonists of the glucocorticoid receptor (GR) signaling pathway (AID 720691; active = well fitted activation curve with a large enough effect in the signal ratio in the repeat runs, not every such curve was filed as active; the % refers to the signal ratio)
In short: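 GR-bla HeLa cells (beta-lactamase reporter under glucocorticoid response element) were plated 4 h at 37 C/5% CO2, given compounds in DMSO, and incubated 18 h at 37 C. LiveBLAzer B/G FRET substrate was added for 2 h at room temperature, then fluorescence intensity read.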

[18] = target: Glucocorticoid receptor (Homo sapiens) (UniProt P04150); assay: qHTS assay to identify small molecule antagonists of the glucocorticoid receptor (GR) signaling pathway (AID 720692; active = well fitted inhibition curve with a large enough effect in the signal ratio in the repeat runs, not every such curve was filed as active; the % refers to the signal ratio)
In short: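 GR-bla HeLa cells (beta-lactamase reporter under glucocorticoid response element) were pre-plated 4 h at 37 C, treated with compounds plus 5 nM dexamethasone (final) for 18 h, then read by LiveBLAzer B/G FRET fluorescence after 2 h.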

[19] = qHTS assay to test for compound auto fluorescence at 535 nm (green) in HepG2 cell free culture (AID 720686)
% is scaled to controls: 0 for no effect and ±100 for the full control effect.

Chain of Glucocorticoid receptor (Homo sapiens) (P04150 whole entry, looked up): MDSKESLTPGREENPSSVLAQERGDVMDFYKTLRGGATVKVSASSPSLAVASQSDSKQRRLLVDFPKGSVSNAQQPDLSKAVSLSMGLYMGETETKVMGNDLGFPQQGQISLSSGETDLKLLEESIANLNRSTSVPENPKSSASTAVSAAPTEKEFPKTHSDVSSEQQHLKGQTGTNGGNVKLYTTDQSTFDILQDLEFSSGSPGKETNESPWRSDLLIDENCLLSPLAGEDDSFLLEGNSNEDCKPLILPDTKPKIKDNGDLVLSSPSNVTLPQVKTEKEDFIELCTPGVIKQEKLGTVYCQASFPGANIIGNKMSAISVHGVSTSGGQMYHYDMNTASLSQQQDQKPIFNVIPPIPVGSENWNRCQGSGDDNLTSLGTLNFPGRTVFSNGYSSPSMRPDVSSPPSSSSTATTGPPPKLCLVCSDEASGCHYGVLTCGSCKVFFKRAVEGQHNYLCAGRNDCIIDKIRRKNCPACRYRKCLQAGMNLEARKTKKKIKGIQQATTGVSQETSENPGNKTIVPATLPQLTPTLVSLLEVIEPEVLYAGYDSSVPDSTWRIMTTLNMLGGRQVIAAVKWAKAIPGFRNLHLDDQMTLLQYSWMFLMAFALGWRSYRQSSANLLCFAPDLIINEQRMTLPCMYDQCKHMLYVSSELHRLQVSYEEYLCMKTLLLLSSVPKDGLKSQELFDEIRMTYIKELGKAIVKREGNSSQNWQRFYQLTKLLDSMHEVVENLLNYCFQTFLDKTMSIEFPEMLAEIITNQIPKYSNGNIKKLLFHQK

c1ccsc1
inactive: Potency [1] | Potency [2] | Potency [3] | Potency [4] | Potency [5] | Potency [6] | Potency [7] | Potency [8] | Potency [9] | Potency [10] | Potency [11] | Potency [12]

CCO[Si](OCC)(OCC)OCC
inactive: Potency [1] | Potency [2] | Potency [3] | Potency [4] | Potency [5] | Potency [6] | Potency [13] | Potency [8] | Potency [14] | Potency [9] | Potency [10] | Potency [15] | Potency [16] | Potency [17] | Potency [18]

CCCCN(CCCC)CC(O)c1cc(Cl)cc2c1-c1ccc(Cl)cc1/C2=C/c1ccc(Cl)cc1 (stereo unspecified)
inactive: Potency [1] | Potency [2] | Potency [3] | Potency [4] | Potency [5] | Potency [6] | Potency [7] | Potency [13] | Potency [8] | Potency [14] | Potency [9] | Potency [10] | Potency [11] | Potency [12] | Potency [19] | Potency [17]

Cc1ccc(-c2ccccc2)cc1
inactive: Potency [1] | Potency [2] | Potency [3] | Potency [4] | Potency [5] | Potency [6] | Potency [7] | Potency [13] | Potency [8] | Potency [14] | Potency [9] | Potency [10] | Potency [11] | Potency [12] | Potency [19] | Potency [16] | Potency [17] | Potency [18]

O=C(O)[C@H](O)[C@@H](O)[C@H](O[C@@H]1O[C@H](CO)[C@H](O)[C@H](O)[C@H]1O)[C@H](O)CO
inactive: Potency [1] | Potency [2] | Potency [3] | Potency [4] | Potency [5] | fluorescence, relative to Rose Bengal [6] 0.507% [at 18.6 µM] | fluorescence, % of fluorescein control [7] 0.0584% [at 18.6 µM] | fluorescence, % of triamterene [13] 0.228% [at 18.6 µM] | fluorescence, % of fluorescent control [8] 0.434% [at 18.6 µM] | fluorescence, % of fluorescein [14] -0.0275% [at 18.6 µM] | fluorescence, % of fluorescent control [9] -0.0747% [at 18.6 µM] | activity change [10] -0.0154% [at 18.6 µM, stronger effect = higher value] | fluorescence, % of fluorescent control [11] -0.292% [at 18.6 µM] | fluorescence, % of Rose Bengal [12] 0.117% [at 18.6 µM] | fluorescence, % of fluorescent control [15] 0.0634% [at 18.6 µM] | fluorescence, % of fluorescein control [19] -0.112% [at 18.6 µM] | fluorescence, % of fluorescent control [16] 0.0744% [at 18.6 µM] | Potency [17] | Potency [18]

ClCCl
inactive: Potency [1] | Potency [2] | Potency [3] | Potency [4] | Potency [5] | Potency [6] | Potency [7] | Potency [8] | Potency [14] | Potency [9] | Potency [10] | Potency [11] | Potency [12] | Potency [15] | Potency [19] | Potency [16] | Potency [17] | Potency [18]

COCCOc1cc2cc(C(=O)NC3CCN(C(C)C)CC3)n(CC(=O)Nc3ccc(Cl)cn3)c2cn1
inactive: Potency [1] | Potency [2] | Potency [3] | Potency [4] | Potency [5] | Potency [7] | Potency [13] | Potency [8] | Potency [10] | Potency [15] | Potency [19] | Potency [16] | Potency [17] | Potency [18]

CCC(CC)(CC(=O)Nc1cccc(/C=C/c2nc(C3CCC3)cs2)c1)C(=O)O
inactive: Potency [1] | Potency [2] | Potency [3] | Potency [4] | Potency [5] | Potency [6] | Potency [7] | Potency [13] | Potency [8] | Potency [9] | Potency [10] | Potency [11] | Potency [12] | Potency [15] | Potency [16]

CCCCCc1ccc(Cl)cc1
inactive: Potency [1] | Potency [2] | Potency [3] | Potency [4] | Potency [5] | Potency [7] | Potency [13] | Potency [8] | Potency [14] | Potency [9] | Potency [10] | Potency [11] | Potency [12] | Potency [15] | Potency [19] | Potency [16] | Potency [17] | Potency [18]

O=[N+]([O-])c1ccc(O)cc1C(F)(F)F
active: Potency [1] 27.3 µM | Potency [4] 27.3 µM | Potency [5] 5.45 µM
inactive: Potency [2] | Potency [3] | Potency [6] | Potency [7] | Potency [13] | Potency [8] | Potency [14] | Potency [10] | Potency [11] | Potency [12] | Potency [19] | Potency [16] | Potency [17]

O=C(Oc1ccccc1)Oc1ccccc1
inactive: Potency [1] | Potency [2] | Potency [3] | Potency [4] | Potency [5] | Potency [6] | Potency [7] | Potency [13] | Potency [8] | Potency [14] | Potency [9] | Potency [10] | Potency [11] | Potency [19] | Potency [16]

COC(=O)c1ccccc1C
inactive: Potency [1] | Potency [2] | Potency [3] | Potency [4] | Potency [5] | Potency [7] | Potency [13] | Potency [8] | Potency [14] | Potency [10] | Potency [15] | Potency [19] | Potency [16] | Potency [17] | Potency [18]
